# The panel holds about 83,000 compounds, 20% with a hit somewhere; the sample as a whole holds those more often.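 Percent growth is the endpoint: 0 to 100 indicates growth inhibition (40 means 60% inhibition), 0 means no net growth, and negative values indicate cell death.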 A number with no mark means an inactive call. Calls of active or inactive are those of the source. How the source made its calls: active means growth percent below 10; inactive means the rest.
# Legend:
# Assay in all cases: NCI-60 one-dose screen, 48 h (100 = growth as untreated, 0 = no growth, -100 = all killed)
# SR leukemia = conditions: 10 µM unless noted
# OVCAR-8 ovarian = conditions: 10 µM unless noted
# OVCAR-5 ovarian = conditions: 10 µM unless noted
# OVCAR-4 ovarian = conditions: 10 µM unless noted
# SK-OV-3 ovarian = conditions: 10 µM unless noted
# IGROV1 ovarian = conditions: 10 µM unless noted
# OVCAR-3 ovarian = conditions: 10 µM unless noted
# HS 578T breast = conditions: 10 µM
# NCI/ADR-RES ovarian = conditions: 10 µM unless noted
# T-47D breast = conditions: 10 µM unless noted
# BT-549 breast = conditions: 10 µM unless noted
# MDA-MB-435 melanoma = conditions: 10 µM unless noted
# SW-620 colon = conditions: 10 µM unless noted
# MCF7 breast = conditions: 10 µM unless noted
# HCT-116 colon = conditions: 10 µM unless noted
# HCC-2998 colon = conditions: 10 µM
# KM12 colon = conditions: 10 µM unless noted
# RPMI-8226 leukemia = conditions: 10 µM unless noted
SMILES,growth (SR leukemia),growth (OVCAR-8 ovarian),growth (OVCAR-5 ovarian),growth (OVCAR-4 ovarian),growth (SK-OV-3 ovarian),growth (IGROV1 ovarian),growth (OVCAR-3 ovarian),growth (HS 578T breast),growth (NCI/ADR-RES ovarian),growth (T-47D breast),growth (BT-549 breast),growth (MDA-MB-435 melanoma),growth (SW-620 colon),growth (MCF7 breast),growth (HCT-116 colon),growth (HCC-2998 colon),growth (KM12 colon),growth (RPMI-8226 leukemia)
COC(=O)[C@]12CC[C@@H](C)[C@H](C)[C@@H]1C1=CC[C@@H]3[C@@]4(C)C(c5cnco5)=C[C@@](C)(CO)C4=CC[C@@]3(C)[C@]1(C)CC2,21.1%,60.8%,78.8%,40.6%,67.2%,77.6%,50.1%,72.8%,53.9%,14.7%,56.4%,60.5%,50.9%,37.1%,22.6%,45.5%,37.2%,
O=C(Nc1ccc(C2=NCCCN2)cc1)c1ccc(C(=O)Nc2ccc(C3=NCCCN3)cc2)nc1,85.2%,112%,95.1%,102%,106%,107%,101%,-26.5% (active),102%,97.3%,106%,117%,104%,98%,93.2%,,112%,
O=C(COc1ccc(/C=C2\Cc3ccc(Cl)cc3C2=O)cc1)Nc1nccs1,148%,,,90%,108%,,103%,101%,86.7%,85.2%,106%,113%,,89%,91.3%,,115%,91.7%
CCc1nc2ccc(Cc3ccc(C(=O)NO)cc3)cc2c(=O)n1CCc1ccccc1,2.05% (active),-31% (active),1.71% (active),-7.64% (active),-26.9% (active),-56.7% (active),-37.1% (active),14.9%,-17.3% (active),-7.19% (active),-31.2% (active),-73.7% (active),-27.2% (active),4.69% (active),-55% (active),-74.8% (active),-58.9% (active),
CC(=Nc1ccccc1)C1=C(O)C(Cc2ccc(O)cc2)NC1=O (stereo unspecified),-9.58% (active),-53.5% (active),32.1%,36.6%,23%,17.8%,-63.2% (active),-27.2% (active),-13.4% (active),67.4%,15.2%,-8.69% (active),15.6%,10%,3.3% (active),,,
N#Cc1c(NC(=O)c2ccco2)[n+]([O-])c2cc(F)c(F)cc2[n+]1[O-],8.42% (active),,119%,89.7%,99.4%,29.6%,102%,,112%,71.8%,,98%,87.5%,67.5%,101%,,85%,17.8%
COC(=O)[C@@H](C)CNS(=O)(=O)N(c1cc(C(F)(F)F)cc(C(F)(F)F)c1)C1CCN(Cc2ccc(F)cc2)CC1,26.7%,67.3%,76.1%,73.4%,76.2%,54.7%,56.7%,90.7%,51%,31.1%,89.6%,76.8%,73.9%,48.7%,43.4%,-65.3% (active),51%,
CN1CCN(Cc2ccc(NC(=O)c3[nH]ncc3Nc3ncnc4sc5c(c34)CCCC5)cc2)CC1,-54.3% (active),-39.6% (active),-86.8% (active),-41.4% (active),-5.01% (active),-60.9% (active),-83.8% (active),-32.5% (active),-61.7% (active),9.76% (active),-20.7% (active),-89% (active),-52% (active),-67.2% (active),-96% (active),-74.9% (active),-64.3% (active),
Nc1nc(=S)c2ncn(C3OC(COC(=O)c4ccc(Cl)cc4)C(OC(=O)c4ccc(Cl)cc4)C3OC(=O)c3ccc(Cl)cc3)c2[nH]1 (stereo unspecified),72.8%,129%,91.9%,86.2%,43.5%,93.5%,81%,-29% (active),103%,59.6%,113%,103%,100%,59.8%,76%,,83.9%,
CCN1CCN(c2nc(C)cc(N(CCNc3ccnc4cc(Cl)ccc34)Cc3ccc4c(c3)OCO4)n2)CC1,-35.2% (active),16.1%,78.2%,34.1%,74.8%,42.7%,20.9%,22.1%,36.4%,-51.7% (active),21.5%,-72.5% (active),3.4% (active),23.8%,10.3%,-29.8% (active),,
COc1ccc(-c2cc3c(C)nc(N)nc3n(C3CCC(OCCO)CC3)c2=O)cn1 (stereo unspecified),1.95% (active),,-18.8% (active),-7.57% (active),-49.9% (active),-36.9% (active),-10.5% (active),,-14.7% (active),-50.5% (active),-18.1% (active),-18.5% (active),7.56% (active),1.58% (active),7.89% (active),-0.799% (active),5.53% (active),3.64% (active)
CO[C@@H](C)Cn1c(=O)n(C)c2cnc3ccc(-c4cncc(C(C)(C)O)c4)cc3c21,-2.77% (active),,5.28% (active),-14.6% (active),-36.5% (active),-25.7% (active),8.39% (active),,,-21.9% (active),-6.62% (active),0.636% (active),,6.25% (active),3.72% (active),,5.54% (active),-16.8% (active)
COC(=O)c1[nH]cnc1/N=N/N(C)CCO,75.4%,109%,92.9%,105%,98.3%,109%,99%,-26.7% (active),95.9%,91.1%,98.4%,112%,102%,96%,93.5%,,106%,
CCOC(=O)c1sc(NC(=O)COc2ccc(/C=C3\Cc4ccc(Cl)cc4C3=O)cc2)nc1C,103%,,111%,112%,110%,,113%,116%,93.9%,92.9%,94.5%,105%,123%,96.1%,92.9%,,112%,96.1%
O=C1NC(=O)[C@@H](c2cn3c4c(cccc24)CCC3)[C@@H]1c1c[nH]c2ccccc12,13.8%,,48%,55.4%,,27.7%,18.4%,,9.44% (active),24.3%,16.2%,-13.2% (active),27.5%,19.5%,2.94% (active),18.4%,4.42% (active),22.8%
COC(=O)[C@@H](NC(=O)[C@@H](OC)[C@@H]1Cc2cc3cc(OC4CC(OC5CC(O)C(O)C(C)O5)C(O)C(C)O4)c(C)c(O)c3c(O)c2C(=O)[C@H]1OC1CC(OC2CC(OC3CC(C)(O)C(O)C(C)O3)C(O)C(C)O2)C(O)C(C)O1)C(C)C (stereo partly specified),-8.16% (active),12.6%,2.67% (active),13.4%,20.4%,32.3%,15.3%,-13.9% (active),69.6%,10.2%,-20.7% (active),18.9%,16.6%,6.73% (active),4.79% (active),11.2%,4.63% (active),
CC(C)OP(=O)(CCC(=O)c1c[nH]c2ccccc12)OC(C)C,100%,,107%,105%,,106%,106%,86.6%,103%,89.5%,117%,,105%,100%,113%,97.3%,99.9%,73.5%
O=C(COc1cccc(/C=C2\Cc3ccc(Cl)cc3C2=O)c1)Nc1nccs1,48%,,102%,81.6%,96%,,89.6%,105%,76.6%,55.5%,87.3%,86.6%,110%,35.1%,64.5%,,77.2%,54.6%
CC(C)[C@@H]1CC[C@@H]2[C@@H]1[C@H](OC(=O)/C=C/c1ccccc1)[C@]1(C(C)C)C[C@@H](OC(=O)CO)[C@@]2(C)O1,41.8%,,109%,79.4%,,102%,83.6%,-15.4% (active),13.9%,52.2%,20.5%,101%,99.4%,71.7%,65.2%,79.9%,82.6%,53.7%
